Measurements published in publication PMC4336329 (PLoS ONE, 2015).
Out of some 310,000 compounds screened, about 14,000 (4.5%) showed an effect of 50% or more. Effects have a minus sign here. This excerpt belongs to a sample that is enriched for strong results.

Target: human ether-à-go-go-related gene (hERG) potassium channel (human, UniProt Q12809)
Experiment: primary screen, population patch clamp on CHO cells stably expressing hERG; higher = less effect of the substance
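Further: peak tail current of the secondary pulse compared with the same well before compound.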

Sequence of human ether-à-go-go-related gene (hERG) potassium channel (Q12809 whole entry, looked up): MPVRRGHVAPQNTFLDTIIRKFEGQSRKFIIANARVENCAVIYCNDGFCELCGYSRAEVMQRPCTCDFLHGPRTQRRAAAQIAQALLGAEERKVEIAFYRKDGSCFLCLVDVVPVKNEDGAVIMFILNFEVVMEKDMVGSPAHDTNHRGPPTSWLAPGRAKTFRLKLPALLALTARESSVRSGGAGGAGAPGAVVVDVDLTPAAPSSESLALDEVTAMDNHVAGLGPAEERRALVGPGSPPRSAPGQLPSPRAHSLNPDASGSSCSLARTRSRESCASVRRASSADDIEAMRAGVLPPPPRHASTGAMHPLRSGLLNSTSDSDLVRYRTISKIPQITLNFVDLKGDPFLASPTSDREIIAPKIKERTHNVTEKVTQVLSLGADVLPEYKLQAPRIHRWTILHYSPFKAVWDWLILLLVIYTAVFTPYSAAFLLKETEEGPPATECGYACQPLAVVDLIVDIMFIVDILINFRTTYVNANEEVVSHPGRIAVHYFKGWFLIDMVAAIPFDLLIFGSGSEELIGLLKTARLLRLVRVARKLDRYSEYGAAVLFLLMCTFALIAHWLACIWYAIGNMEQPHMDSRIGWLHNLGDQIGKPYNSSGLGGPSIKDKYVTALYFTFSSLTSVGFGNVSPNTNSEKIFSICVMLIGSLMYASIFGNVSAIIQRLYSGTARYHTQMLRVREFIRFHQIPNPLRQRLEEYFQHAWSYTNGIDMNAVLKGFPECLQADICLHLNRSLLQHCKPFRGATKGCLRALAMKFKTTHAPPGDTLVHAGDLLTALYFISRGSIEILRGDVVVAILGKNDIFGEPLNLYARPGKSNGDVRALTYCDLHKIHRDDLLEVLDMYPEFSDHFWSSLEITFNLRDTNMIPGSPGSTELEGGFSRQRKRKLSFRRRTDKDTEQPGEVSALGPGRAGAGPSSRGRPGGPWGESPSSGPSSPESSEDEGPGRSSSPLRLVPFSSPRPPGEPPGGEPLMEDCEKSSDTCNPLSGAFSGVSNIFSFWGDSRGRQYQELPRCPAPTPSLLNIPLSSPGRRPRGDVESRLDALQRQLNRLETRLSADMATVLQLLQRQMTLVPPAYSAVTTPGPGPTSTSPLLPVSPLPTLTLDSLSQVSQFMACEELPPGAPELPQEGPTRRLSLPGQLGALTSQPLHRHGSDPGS

First: CCn1cc(S(=O)(=O)CC(=O)Nc2ccc3c(c2)OCCO3)c2ccccc21
Second: COc1cc(NC(=O)CN2C(=O)NC3(CCOc4ccccc43)C2=O)cc(OC)c1 (stereo not drawn)
The “hERG current change (%, negative = inhibition) at 10uM” value of the first is lower: -13.1% for the first, -3.2% for the second.

Going from CCOC(=O)C1=C(C)N(c2ccccc2)C(=O)/C1=C\c1cccs1 to Cc1cc(C(=O)NCCN2C(=O)S/C(=C\c3cccs3)C2=O)ccc1[N+](=O)[O-], the “hERG current change (%, negative = inhibition) at 10uM” value falls from 18.1% to -1.91%.

First: CC(=O)N1CCN(CCN=CC2=C(O)CC(c3cccs3)CC2=O)CC1 (stereo not drawn)
Second: CCC(=O)N1CCN(CCN=CC2=C(O)CC(c3cccs3)CC2=O)CC1 (stereo not drawn)
The “hERG current change (%, negative = inhibition) at 10uM” value of the first is higher: 8.53% for the first, -9.43% for the second.

Going from CCCCCC(=O)N1CCN(CCN=CC2=C(O)CC(c3ccco3)CC2=O)CC1 (stereo not drawn) to CCCCCC(=O)N1CCN(CCN=CC2=C(O)CC(c3cccs3)CC2=O)CC1 (stereo not drawn), the “hERG current change (%, negative = inhibition) at 10uM” value falls from -76.2% to -106%.

Compared with CC(=O)N1CCN(CCN=CC2=C(O)CC(c3ccco3)CC2=O)CC1 (stereo not drawn), CC(C)C(=O)N1CCN(CCN=CC2=C(O)CC(c3ccco3)CC2=O)CC1 (stereo not drawn) is lower in “hERG current change (%, negative = inhibition) at 10uM” value: 1.17% for the first, 0.717% for the second.

Compared with COc1cc(-c2cc(-c3ccc(O)cc3)nc(N)c2C#N)ccc1O, Cc1ccccc1Nc1nc(N)nc(CSc2ccc(F)cc2)n1 is lower in “hERG current change (%, negative = inhibition) at 10uM” value: 18.5% for the first, -50.4% for the second.

Compared with CCn1c(SCC(=O)NC2CCCc3ccccc32)nnc1-c1cccs1 (stereo not drawn), CCN1CCc2c(sc(NC(=O)Cc3ccccc3)c2C(N)=O)C1.Cl is higher in “hERG current change (%, negative = inhibition) at 10uM” value: -24.6% for the first, -20.3% for the second.

Compared with CC(Nc1ccc(Cl)cc1)C(=O)NN (stereo not drawn), COc1cccc(NC(=O)c2c(F)cccc2F)c1 is lower in “hERG current change (%, negative = inhibition) at 10uM” value: -5.86% for the first, -6.78% for the second.

Compared with CCOC(=O)c1[nH]cnc1C(=O)Nc1cccc(OC)c1, CCN1CCc2c(sc(NC(=O)COc3ccccc3)c2C(=O)OC)C1.Cl is lower in “hERG current change (%, negative = inhibition) at 10uM” value: 2.14% for the first, -62.6% for the second.

First: NC(=O)c1cc(S(=O)(=O)NCc2ccc(F)cc2)cs1
Second: CCc1ccc(NC(=O)C2CCN(S(=O)(=O)c3ccc4[nH]c(=O)ccc4c3)CC2)cc1
The “hERG current change (%, negative = inhibition) at 10uM” value of the first is lower: 3.37% for the first, 3.6% for the second.

Compared with Nc1nc(CSC(=S)N2CCN(c3ccccc3)CC2)nc(Nc2ccc(F)cc2)n1, Nc1nc(CN2CCN(c3ccccn3)CC2)nc(Nc2ccc(F)cc2)n1 is lower in “hERG current change (%, negative = inhibition) at 10uM” value: 2.14% for the first, -67.4% for the second.

First: Nc1nc(CSc2ncn[nH]2)nc(Nc2ccc(F)cc2)n1
Second: COc1ccc(Nc2nc(N)nc(CSc3nccn3C)n2)cc1
The “hERG current change (%, negative = inhibition) at 10uM” value of the first is higher: 6.74% for the first, 4.64% for the second.

Compared with Cc1ccccc1Nc1nc(N)nc(CCl)n1, Cc1ccccc1Nc1nc(N)nc(CSc2ccccc2)n1 is lower in “hERG current change (%, negative = inhibition) at 10uM” value: 10.5% for the first, -21% for the second.

Compared with S=C(NCc1ccc(Cl)cc1)N1CCN(c2ccccn2)CC1, COc1ccc(NC(=S)N2CCN(c3ccccn3)CC2)cc1 is higher in “hERG current change (%, negative = inhibition) at 10uM” value: -23.9% for the first, -0.967% for the second.

Compared with Cc1ccc(SCc2nc(N)nc(Nc3ccccc3C)n2)cc1C, Nc1nc(CSc2ccccn2)nc(Nc2ccccc2)n1 is higher in “hERG current change (%, negative = inhibition) at 10uM” value: 1.31% for the first, 1.81% for the second.

First: Cc1ccccc1Nc1nc(N)nc(CN2CCN(c3ccccn3)CC2)n1
Second: Nc1nc(CN2CCN(c3ccccn3)CC2)nc(Nc2ccc(Cl)cc2)n1
The “hERG current change (%, negative = inhibition) at 10uM” value of the first is higher: -66.6% for the first, -74.8% for the second.

Compared with Cc1ccccc1Nc1nc(N)nc(CN2CCN(C(=O)c3ccccc3)CC2)n1, COc1ccc(Nc2nc(N)nc(CN3CCN(c4ccccn4)CC3)n2)cc1 is lower in “hERG current change (%, negative = inhibition) at 10uM” value: -37.9% for the first, -65.1% for the second.

First: O=C(c1ccc(Cl)cc1)N1N=CCC1(O)c1ccc(Cl)cc1 (stereo not drawn)
Second: Cn1c(COc2ccc(C(=O)O)cc2)nc2ccccc21
The “hERG current change (%, negative = inhibition) at 10uM” value of the first is higher: 15.7% for the first, 14.7% for the second.

Going from Cc1ccc(NC(=O)c2c([N+](=O)[O-])c(C(C)(C)C)nn2C)c(C)c1 to COc1ccc(NC(=O)CC(C)C)c([N+](=O)[O-])c1, the “hERG current change (%, negative = inhibition) at 10uM” value falls from 20.7% to -0.754%.

Compared with Cc1ccc2cc(/C=N/NC(=O)c3ccccc3[N+](=O)[O-])c(Cl)nc2c1, Cc1ccc(C(=O)NC(=S)Nc2ccccc2C)cc1 is higher in “hERG current change (%, negative = inhibition) at 10uM” value: -5.33% for the first, -0.104% for the second.

Compared with CC(OC(=O)CCc1c[nH]c2ccccc12)C(=O)c1ccccc1 (stereo not drawn), COc1ncnc(-c2ccccc2)c1-c1ccccc1 is higher in “hERG current change (%, negative = inhibition) at 10uM” value: -17.8% for the first, 1.86% for the second.

Going from CC(C)N1CCc2c(sc(NC(=O)c3ccco3)c2C(N)=O)C1.Cl to COC(=O)c1c(NC(=O)c2ccco2)sc2c1CCN(C(C)C)C2.Cl, the “hERG current change (%, negative = inhibition) at 10uM” value falls from -6.82% to -62.5%.

First: COC(=O)c1c(NC(=O)Cc2ccccc2)sc2c1CCN(C(C)C)C2.Cl
Second: CC(C)N1CCc2c(sc(NC(=O)Cc3ccccc3)c2C(N)=O)C1.Cl
The “hERG current change (%, negative = inhibition) at 10uM” value of the first is lower: -61.4% for the first, -11.5% for the second.

First: COC(=O)c1c(NC(=O)c2ccco2)sc2c1CCN(C(C)=O)C2
Second: COC(=O)c1c(NC(C)=O)sc2c1CCN(Cc1ccccc1)C2.Cl
The “hERG current change (%, negative = inhibition) at 10uM” value of the first is higher: -2.22% for the first, -9.29% for the second.

Compared with CN1CCc2c(sc(NC(=O)Cc3ccccc3)c2C#N)C1.Cl, CC(C)N1CCc2c(sc(NC(=O)Cc3ccccc3)c2C#N)C1.Cl is lower in “hERG current change (%, negative = inhibition) at 10uM” value: -7.24% for the first, -16% for the second.

Compared with CCOC(=O)c1c(NC(=O)Cc2ccccc2)sc2c1CCN(C)C2.Cl, CCOC(=O)c1c(NC(=O)Cc2ccccc2)sc2c1CCN(CC)C2.Cl is lower in “hERG current change (%, negative = inhibition) at 10uM” value: -53% for the first, -65.3% for the second.

Compared with CN1CCc2c(sc(NC(=O)Cc3ccccc3)c2C(N)=O)C1.Cl, CC(C)N1CCc2c(sc(NC(=O)CCc3ccccc3)c2C(N)=O)C1.Cl is lower in “hERG current change (%, negative = inhibition) at 10uM” value: -16.2% for the first, -57.2% for the second.

First: COC(=O)c1c(NC(=O)c2ccc([N+](=O)[O-])o2)sc2c1CCN(C(C)C)C2.Cl
Second: CCN1CCc2c(sc(NC(=O)Cc3ccccc3)c2C(=O)OC)C1.Cl
The “hERG current change (%, negative = inhibition) at 10uM” value of the first is higher: -25.1% for the first, -51.5% for the second.

Compared with CCN1CCc2c(sc(NC(=O)CN3C(=O)c4ccccc4C3=O)c2C(N)=O)C1.Cl, CCOC(=O)c1c(NC(=O)c2cccc(N3C(=O)CCC3=O)c2)sc2c1CCN(CC)C2.Cl is higher in “hERG current change (%, negative = inhibition) at 10uM” value: -36.6% for the first, -31.5% for the second.

Compared with COc1ccc(/C=N/n2c(-c3n[nH]c4c3CCC4)n[nH]c2=S)c(OC)c1OC, CCn1nc(C)cc1C(=O)N1CCc2c([nH]c3ccccc23)C1c1cc(F)ccc1F (stereo not drawn) is lower in “hERG current change (%, negative = inhibition) at 10uM” value: 20.7% for the first, -1.16% for the second.

Compared with COc1nc(NC(C)=O)nc(C)c1Br, CC(C)(C)C1CCc2c(sc(NC(=O)c3ccco3)c2C(N)=O)C1 (stereo not drawn) is higher in “hERG current change (%, negative = inhibition) at 10uM” value: -1.69% for the first, 19.8% for the second.

Going from CC(C)(C)C1CCc2c(sc(NC(=O)c3cccs3)c2C(=O)N2CCCCC2)C1 (stereo not drawn) to CN1CCN(C(=O)c2c(NC(=O)c3ccco3)sc3c2CCC(C(C)(C)C)C3)CC1 (stereo not drawn), the “hERG current change (%, negative = inhibition) at 10uM” value falls from 7.32% to -69.5%.

Going from CC(C)N1CCc2c(sc(NC(=O)c3ccc(C(=O)c4ccccc4)cc3)c2C(N)=O)C1.Cl to CCN1CCc2c(sc(NC(=O)c3ccc(S(=O)(=O)N4CCOCC4)cc3)c2C(=O)OC)C1.Cl, the “hERG current change (%, negative = inhibition) at 10uM” value falls from -38.2% to -42.2%.
